Experimental data published in PubChem BioAssay AID1159580 (chemical genetic matrix, 2015).
Hit rate of the full screen: of about 5,500 compounds, about 2,000 (36%) were called active. Not shown: some 18% with an inconclusive outcome. Rule as the data show it: active = normalized growth mostly below about 0.91 (no sharp cut-off); inconclusive = no clear call, values can overlap the other calls; inactive = mostly above about 0.92. The list shows a part of the results.

Experiment: chemical genetic growth profiling, strain panel (AID 1159580);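 also: tested at 20 µM; growth read once vehicle control cultures reached saturation at 30 °C; 1 = growth at the plate median or of vehicle wells; lower values mean less growth of the strain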
Settings: growth OD

Measured: normalized growth

NC(N)=NS(=O)(=O)c1ccc(N)cc1
inactive: S. cerevisiae deletion strains, locus YJR066W, strain TOR1, stronger effect = lower value 0.909 | S. cerevisiae deletion strains, locus YKL009W, strain mrt4, stronger effect = lower value 0.993 | S. cerevisiae deletion strains, locus YKL068W, stronger effect = lower value 1 | S. cerevisiae deletion strains, locus YKL085W, strain MDH1 (second series), stronger effect = lower value 1.02 | S. cerevisiae deletion strains, locus YKL085W, strain MDH1, stronger effect = lower value 1.02 | S. cerevisiae deletion strains, locus YKL160W, strain elf1, stronger effect = lower value 0.996 | S. cerevisiae deletion strains, locus YKL190W, strain CNB1, stronger effect = lower value 1.01 | S. cerevisiae deletion strains, locus YKR001C, strain vps1, stronger effect = lower value 1.01 | S. cerevisiae deletion strains, locus YKR026C, strain gcn3, stronger effect = lower value 0.955 | S. cerevisiae deletion strains, locus YKR091W, strain srl3, stronger effect = lower value 0.991 | S. cerevisiae deletion strains, locus YLL001W, strain dnm1, stronger effect = lower value 0.998 | S. cerevisiae deletion strains, locus YLL026W, stronger effect = lower value 0.991 | S. cerevisiae deletion strains, locus YLL041C, strain sdh2, stronger effect = lower value 0.973 | S. cerevisiae deletion strains, locus YLR027C, strain aat2, stronger effect = lower value 0.974 | S. cerevisiae deletion strains, locus YLR039C, strain RIC1, stronger effect = lower value 1.02 | S. cerevisiae deletion strains, locus YLR058C, strain SHM2, stronger effect = lower value 1.02 | S. cerevisiae deletion strains, locus YLR102C, strain apc9, stronger effect = lower value 0.986 | S. cerevisiae deletion strains, locus YLR113W, strain HOG1, stronger effect = lower value 0.967 | S. cerevisiae deletion strains, locus YLR221C, strain rsa3, stronger effect = lower value 0.984 | S. cerevisiae deletion strains, locus YLR258W, strain gsy2, stronger effect = lower value 0.998 | S. cerevisiae deletion strains, locus YLR262C, strain YPT6 (second series), stronger effect = lower value 0.984 | S. cerevisiae deletion strains, locus YLR262C, strain YPT6, stronger effect = lower value 1.03 | S. cerevisiae deletion strains, locus YLR268W, strain sec22, stronger effect = lower value 0.996 | S. cerevisiae deletion strains, locus YLR320W, strain mms22, stronger effect = lower value 0.992 | S. cerevisiae deletion strains, locus YLR330W, strain CHS5, stronger effect = lower value 1.01 | S. cerevisiae deletion strains, locus YLR342W, strain FKS1 (second series), stronger effect = lower value 1.01 | S. cerevisiae deletion strains, locus YLR342W, strain FKS1, stronger effect = lower value 0.977 | S. cerevisiae deletion strains, locus YLR357W, strain rsc2, stronger effect = lower value 0.986 | S. cerevisiae deletion strains, locus YLR370C, strain arc18, stronger effect = lower value 0.981 | S. cerevisiae deletion strains, locus YLR371W, strain rom2, stronger effect = lower value 0.993 | S. cerevisiae deletion strains, locus YLR384C, strain iki3, stronger effect = lower value 0.995 | S. cerevisiae deletion strains, locus YLR418C, strain cdc73, stronger effect = lower value 0.994 | S. cerevisiae deletion strains, locus YML016C, strain PPZ1, stronger effect = lower value 1.01 | S. cerevisiae deletion strains, locus YML032C, strain rad52, stronger effect = lower value 0.987 | S. cerevisiae deletion strains, locus YML120C, strain ndi1, stronger effect = lower value 0.978 | S. cerevisiae deletion strains, locus YML124C, strain tub3, stronger effect = lower value 0.992 | S. cerevisiae deletion strains, locus YMR058W, strain fet3, stronger effect = lower value 0.984 | S. cerevisiae deletion strains, locus YMR078C, strain ctf18, stronger effect = lower value 0.997 | S. cerevisiae deletion strains, locus YMR125W, strain sto1, stronger effect = lower value 0.966 | S. cerevisiae deletion strains, locus YMR129W, stronger effect = lower value 0.997 | S. cerevisiae deletion strains, locus YMR205C, strain PFK2, stronger effect = lower value 1 | S. cerevisiae deletion strains, locus YMR223W, strain ubp8, stronger effect = lower value 0.996 | S. cerevisiae deletion strains, locus YMR231W, strain pep5, stronger effect = lower value 1 | S. cerevisiae deletion strains, locus YMR307W, strain GAS1, stronger effect = lower value 1.03 | S. cerevisiae deletion strains, locus YNL067W, strain RPL9B, stronger effect = lower value 1.03 | S. cerevisiae deletion strains, locus YNL071W, strain lat1, stronger effect = lower value 0.986 | S. cerevisiae deletion strains, locus YNL128W, strain TEP1, stronger effect = lower value 1.03 | S. cerevisiae deletion strains, locus YNL153C, strain GIM3, stronger effect = lower value 1.04 | S. cerevisiae deletion strains, locus YNL183C, strain NPR1, stronger effect = lower value 0.918 | S. cerevisiae deletion strains, locus YNL209W, strain ssb2, stronger effect = lower value 0.993 | S. cerevisiae deletion strains, locus YNL233W, strain BNI4, stronger effect = lower value 1.03 | S. cerevisiae deletion strains, locus YNL248C, strain rpa49, stronger effect = lower value 0.972 | S. cerevisiae deletion strains, locus YNL250W, strain rad50, stronger effect = lower value 0.987 | S. cerevisiae deletion strains, locus YNL271C, strain bni1, stronger effect = lower value 0.985 | S. cerevisiae deletion strains, locus YNL298W, strain CLA4, stronger effect = lower value 0.994 | S. cerevisiae deletion strains, locus YNL307C, strain MCK1, stronger effect = lower value 0.987 | S. cerevisiae deletion strains, locus YNL322C, strain KRE1 (second series), stronger effect = lower value 0.967 | S. cerevisiae deletion strains, locus YNR049C, strain mso1, stronger effect = lower value 0.981 | S. cerevisiae deletion strains, locus YNR052C, strain pop2, stronger effect = lower value 0.986 | S. cerevisiae deletion strains, locus YOL006C, strain TOP1, stronger effect = lower value 1.09 | S. cerevisiae deletion strains, locus YOL012C, strain htz1 0.841 | S. cerevisiae deletion strains, locus YOL147C, strain pex11, stronger effect = lower value 0.992 | S. cerevisiae deletion strains, locus YOR001W, strain rrp6, stronger effect = lower value 0.986 | S. cerevisiae deletion strains, locus YOR061W, strain CKA2, stronger effect = lower value 1.02 | S. cerevisiae deletion strains, locus YOR069W, strain VPS5, stronger effect = lower value 1.01 | S. cerevisiae deletion strains, locus YOR070C, strain gyp1, stronger effect = lower value 0.979 | S. cerevisiae deletion strains, locus YOR080W, strain dia2, stronger effect = lower value 0.985 | S. cerevisiae deletion strains, locus YOR083W, strain WHI5, stronger effect = lower value 0.979 | S. cerevisiae deletion strains, locus YOR106W, strain vam3, stronger effect = lower value 0.976 | S. cerevisiae deletion strains, locus YOR136W, strain idh2, stronger effect = lower value 0.986 | S. cerevisiae deletion strains, locus YOR144C, strain elg1, stronger effect = lower value 0.99 | S. cerevisiae deletion strains, locus YOR184W, strain ser1, stronger effect = lower value 1.02 | S. cerevisiae deletion strains, locus YOR231W, strain MKK1, stronger effect = lower value 0.98 | S. cerevisiae deletion strains, locus YOR265W, strain rbl2, stronger effect = lower value 0.979 | S. cerevisiae deletion strains, locus YOR270C, strain vph1, stronger effect = lower value 0.973 | S. cerevisiae deletion strains, locus YOR290C, strain snf2, stronger effect = lower value 0.992 | S. cerevisiae deletion strains, locus YOR316C, strain cot1, stronger effect = lower value 0.993 | S. cerevisiae deletion strains, locus YPL051W, strain arl3, stronger effect = lower value 0.997 | S. cerevisiae deletion strains, locus YPL055C, strain LGE1, stronger effect = lower value 1.07 | S. cerevisiae deletion strains, locus YPL078C, strain atp4, stronger effect = lower value 0.994 | S. cerevisiae deletion strains, locus YPL106C, strain sse1, stronger effect = lower value 0.953 | S. cerevisiae deletion strains, locus YPL240C, strain hsp82, stronger effect = lower value 0.991 | S. cerevisiae deletion strains, locus YPL256C, strain CLN2, stronger effect = lower value 0.953 | S. cerevisiae deletion strains, locus YPR119W, strain clb2, stronger effect = lower value 0.994 | S. cerevisiae deletion strains, locus YPR141C, strain kar3, stronger effect = lower value 0.997 | S. cerevisiae deletion strains, locus YPR163C, strain tif3, stronger effect = lower value 0.997 | S. cerevisiae deletion strains, locus YPR167C, strain met16, stronger effect = lower value 0.993 | S. cerevisiae deletion strains, strain wtn01, stronger effect = lower value 0.988 | S. cerevisiae strains, strain wild type, stronger effect = lower value 1.02
